{"source": "PubChem BioAssay (NCATS)", "key": {"[1]": {"biological_target": "Calcium and integrin-binding protein 1 (Homo sapiens) (UniProt Q99828)", "sequence (Q99828 whole entry, looked up)": "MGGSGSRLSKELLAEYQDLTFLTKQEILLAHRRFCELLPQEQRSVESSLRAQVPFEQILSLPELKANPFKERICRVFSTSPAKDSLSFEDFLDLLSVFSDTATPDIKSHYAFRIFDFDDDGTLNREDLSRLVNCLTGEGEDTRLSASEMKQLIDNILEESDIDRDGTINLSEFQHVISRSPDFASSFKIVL", "assay": "Primary qHTS for Identification of Calcium Integrin Binding Protein 1 (CIB1) Competitor (AID 1508620); also: top concentration of the series differs between compounds", "outline": "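Fluorescence polarization competition: GST-tagged CIB1 (1 uM final) preincubated with compound 15 min at room temperature, then FITC-labelled alphaIIb peptide (100 nM final) added. After 15 min at room temperature, polarization read at Ex 480/Em 540.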"}, "[2]": {"assay": "Primary qHTS for small molecule stabilizers of the endoplasmic reticulum resident proteome: Secreted ER Calcium Modulated Protein (SERCaMP) assay (AID 1508630)", "outline": "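The SH-SY5Y reporter protocol was run at 3 concentrations up to 38.3 uM (primary) or 11 concentrations (follow-up): 16 h compound, 100 nM thapsigargin for 4 h, then extracellular luciferase luminescence.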"}, "[3]": {"biological_target": "Cytochrome P450 2D6 (Homo sapiens) (UniProt P10635)", "sequence (P10635 whole entry, looked up)": "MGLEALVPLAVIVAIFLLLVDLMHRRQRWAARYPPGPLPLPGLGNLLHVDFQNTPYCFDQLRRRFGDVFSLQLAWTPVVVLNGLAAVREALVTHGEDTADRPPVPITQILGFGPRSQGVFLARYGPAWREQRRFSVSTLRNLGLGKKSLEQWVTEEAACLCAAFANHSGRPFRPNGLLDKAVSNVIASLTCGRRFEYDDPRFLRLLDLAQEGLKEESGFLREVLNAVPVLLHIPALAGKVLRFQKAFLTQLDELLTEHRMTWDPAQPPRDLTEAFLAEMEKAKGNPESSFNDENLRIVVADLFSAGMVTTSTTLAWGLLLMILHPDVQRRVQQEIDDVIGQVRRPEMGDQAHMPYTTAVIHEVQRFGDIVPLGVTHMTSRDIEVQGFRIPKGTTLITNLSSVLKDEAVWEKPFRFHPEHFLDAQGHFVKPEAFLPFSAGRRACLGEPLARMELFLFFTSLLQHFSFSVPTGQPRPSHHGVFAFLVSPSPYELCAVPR", "assay": "Cytochrome P450 family 2 subfamily D member 6 (CYP2D6) small molecule antagonists: luciferase biochemical (cell-free) qHTS assay (AID 1645840; active = well fitted curve in the direction sought with a large enough effect in the repeat runs; an effect the other way counts as inactive or inconclusive; also: nearly all actives have a fitted effect of over 55% in size; also: potency is read from the fitted curve at half-maximal effect)", "outline": "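P450-Glo CYP2D6 system: proluciferin substrate converted by enzyme to luciferin, read by luminescence proportional to activity. Enzyme-substrate mix with compound 10 min at room temperature, then NADPH regeneration 1 h before detection reagent.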"}, "[4]": {"biological_target": "Cytochrome P450 2C9 (Homo sapiens) (UniProt P11712)", "sequence (P11712 whole entry, looked up)": "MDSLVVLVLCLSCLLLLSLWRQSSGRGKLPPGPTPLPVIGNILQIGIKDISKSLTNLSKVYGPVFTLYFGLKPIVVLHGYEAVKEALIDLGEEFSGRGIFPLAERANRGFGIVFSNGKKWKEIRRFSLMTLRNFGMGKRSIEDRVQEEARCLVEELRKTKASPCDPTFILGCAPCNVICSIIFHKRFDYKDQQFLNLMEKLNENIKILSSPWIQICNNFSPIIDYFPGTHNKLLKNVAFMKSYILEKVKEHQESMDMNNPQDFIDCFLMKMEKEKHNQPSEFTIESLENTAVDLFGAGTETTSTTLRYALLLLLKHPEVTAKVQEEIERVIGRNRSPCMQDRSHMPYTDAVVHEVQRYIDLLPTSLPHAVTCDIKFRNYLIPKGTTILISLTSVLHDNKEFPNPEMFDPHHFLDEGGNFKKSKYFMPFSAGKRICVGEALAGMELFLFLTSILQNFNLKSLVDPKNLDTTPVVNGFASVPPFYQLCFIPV", "assay": "Cytochrome P450 family 2 subfamily C member 9 (CYP2C9) small molecule antagonists: luciferase biochemical (cell-free) qHTS assay (AID 1645842; active = well fitted curve in the direction sought with a large enough effect in the repeat runs; an effect the other way counts as inactive or inconclusive; also: potency is read from the fitted curve at half-maximal effect; nearly all actives have a fitted effect of over 55% in size)", "outline": "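P450-Glo CYP2C9 system: proluciferin substrate with enzyme in mix containing 0.4% BSA, 10 min at room temperature, then NADPH regeneration solution added and incubated 1 h at 37C. Detection reagent stopped reaction; luminescence read after 20 min as RLU.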"}}, "note": "Where “and” joins values, the source holds several entries; their conditions need not be identical. Identical values can stand only once. Results filed as inconclusive are left out. Entries that show only a call come without a potency. Calls of active or inactive are those of the source. Unless noted, calls follow the shape of the dose curve; as a rule, active = well fitted curve in the direction sought with a large enough effect; inconclusive = small, poorly fitted or top-dose-only effect, or another doubt; inactive = no such curve, though single readings can be large; an effect the other way counts as inactive or inconclusive.", "data": [{"compound": "CCn1cc(-c2ccnc3[nH]c(-c4cccc(CN(C)C)c4)cc23)c(-c2ccc(NC(=O)N(C)C)cc2)n1", "values": [{"measurement": "outcome", "setting": "[1]", "result": "inactive"}, {"measurement": "Potency", "setting": "[2]", "result": "inactive"}, {"measurement": "Potency", "setting": "[3]", "result": "19 µM (active)"}, {"measurement": "Potency", "setting": "[4]", "result": "21.3 µM (active)"}]}, {"compound": "CN(C1CCc2c(c3ccccc3n2CC(=O)O)C1)S(=O)(=O)c1ccc(F)cc1", "note": "(configuration not stated)", "values": [{"measurement": "outcome", "setting": "[1]", "result": "inactive"}, {"measurement": "Potency", "setting": "[3]", "result": "inactive"}, {"measurement": "Potency", "setting": "[4]", "result": "19 µM (active) and 13.5 µM (active)"}]}]}
